Source: PMC11006913
Numbering of substitutions follows the chain as printed.

Assays:
Experiment in all cases: PBM; 200 nM protein, PBS
Settings in all cases: dsDNA, one strand shown
HOXB4 [1] = target: HOXB4 (Homo sapiens, UniProt P17483 148-234)
HOXA4 [2] = target: HOXA4 (Homo sapiens, UniProt Q00056 201-287, W262R)
PRRX1 [3] = target: PRRX1 (Homo sapiens, UniProt P54821 80-166, F113S)
HOXB6 = HOXB6 (Homo sapiens, UniProt P17509 132-218, K202E)
HOXA4 [4] = target: HOXA4 (Homo sapiens, UniProt Q00056 201-287, R217L)
HOXB4 [5] = target: HOXB4 (Homo sapiens, UniProt P17483 148-234, V174I)
MSX2 [6] = target: MSX2 (Homo sapiens, UniProt P35548 130-214, R199I)
PAX4 [7] = target: T1, PAX4 (Homo sapiens, UniProt O43316 9-242, R200Q)
T1 sequence: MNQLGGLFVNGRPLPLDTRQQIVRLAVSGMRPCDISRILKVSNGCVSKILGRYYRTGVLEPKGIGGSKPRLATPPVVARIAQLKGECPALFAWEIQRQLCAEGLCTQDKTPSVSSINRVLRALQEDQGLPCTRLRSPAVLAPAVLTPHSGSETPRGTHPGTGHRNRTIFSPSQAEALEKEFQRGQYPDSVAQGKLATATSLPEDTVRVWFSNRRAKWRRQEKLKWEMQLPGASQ

HOXA4 [8] = target: HOXA4 (Homo sapiens, UniProt Q00056 201-287)
MSX2 [9] = target: MSX2 (Homo sapiens, UniProt P35548 130-214)
PAX4 [10] = target: T2, PAX4 (Homo sapiens, UniProt O43316 9-242, F177Y)
T2 sequence: T1 sequence with F169Y, Q192R

MSX2 [11] = target: MSX2 (Homo sapiens, UniProt P35548 130-214, F161Y)
HOXA4 [12] = target: HOXA4 (Homo sapiens, UniProt Q00056 201-287, W262F)
PRRX1 [13] = target: PRRX1 (Homo sapiens, UniProt P54821 80-166)
VENTX [14] = target: T3, VENTX (Homo sapiens, UniProt O95231 78-163, R121Q)
T3 sequence: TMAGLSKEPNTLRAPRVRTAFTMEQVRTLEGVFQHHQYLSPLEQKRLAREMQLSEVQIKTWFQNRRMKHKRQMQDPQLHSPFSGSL

VENTX [15] = target: T4, VENTX (Homo sapiens, UniProt O95231 78-163, Y115F)
T4 sequence: T3 sequence with Y38F, Q44R

HOXA2 = HOXA2 (Homo sapiens, UniProt O43364 129-215, R185T)
PAX4 [16] = target: T5, PAX4 (Homo sapiens, UniProt O43316 9-242, F177V)
T5 sequence: T1 sequence with F169V, Q192R

VAX1 [17] = target: VAX1 (Homo sapiens, UniProt Q5SQQ9 86-172, T142I)
VAX1 [18] = target: VAX1 (Homo sapiens, UniProt Q5SQQ9 86-172, K157R)
Chain of VAX1 (Homo sapiens, UniProt Q5SQQ9 86-172, K157R) (Q5SQQ9 86-172 K157R): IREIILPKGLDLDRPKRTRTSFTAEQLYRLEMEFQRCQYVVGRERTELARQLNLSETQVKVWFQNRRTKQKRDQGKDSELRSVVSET

Chain of MSX2 (Homo sapiens, UniProt P35548 130-214) (P35548 130-214): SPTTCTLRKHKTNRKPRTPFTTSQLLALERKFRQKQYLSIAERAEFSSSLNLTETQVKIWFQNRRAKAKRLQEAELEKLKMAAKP
Chain of VAX1 (Homo sapiens, UniProt Q5SQQ9 86-172, T142I) (Q5SQQ9 86-172 T142I): as the sequence (Q5SQQ9 86-172 K157R) above, with T57I, R72K counted along it
Chain of HOXB6 (P17509 132-218 K202E): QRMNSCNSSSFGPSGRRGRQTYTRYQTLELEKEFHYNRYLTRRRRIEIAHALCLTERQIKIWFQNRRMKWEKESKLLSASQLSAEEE
Chain of HOXA4 (Homo sapiens, UniProt Q00056 201-287, W262R) (Q00056 201-287 W262R): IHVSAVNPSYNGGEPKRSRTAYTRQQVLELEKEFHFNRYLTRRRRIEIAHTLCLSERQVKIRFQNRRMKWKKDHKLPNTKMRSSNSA
Chain of HOXA4 (Homo sapiens, UniProt Q00056 201-287, W262F) (Q00056 201-287 W262F): as the sequence (Q00056 201-287 W262R) above, with R62F counted along it
Chain of MSX2 (Homo sapiens, UniProt P35548 130-214, R199I) (P35548 130-214 R199I): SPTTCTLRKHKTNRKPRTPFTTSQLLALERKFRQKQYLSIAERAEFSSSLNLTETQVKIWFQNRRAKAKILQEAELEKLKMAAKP
Chain of HOXB4 (Homo sapiens, UniProt P17483 148-234) (P17483 148-234): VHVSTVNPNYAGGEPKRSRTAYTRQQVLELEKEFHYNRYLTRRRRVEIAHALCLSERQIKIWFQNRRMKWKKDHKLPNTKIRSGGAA
Chain of HOXB4 (Homo sapiens, UniProt P17483 148-234, V174I) (P17483 148-234 V174I): as the sequence (P17483 148-234) above, with V27I counted along it
Chain of PRRX1 (Homo sapiens, UniProt P54821 80-166, F113S) (P54821 80-166 F113S): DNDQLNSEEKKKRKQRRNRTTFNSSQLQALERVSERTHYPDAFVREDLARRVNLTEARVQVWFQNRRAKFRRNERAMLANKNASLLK
Chain of HOXA4 (Homo sapiens, UniProt Q00056 201-287) (Q00056 201-287): as the sequence (Q00056 201-287 W262R) above, with R62W counted along it
Chain of MSX2 (Homo sapiens, UniProt P35548 130-214, F161Y) (P35548 130-214 F161Y): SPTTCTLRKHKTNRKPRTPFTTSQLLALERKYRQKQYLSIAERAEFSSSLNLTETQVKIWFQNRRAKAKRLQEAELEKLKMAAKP
Chain of PRRX1 (Homo sapiens, UniProt P54821 80-166) (P54821 80-166): as the sequence (P54821 80-166 F113S) above, with S34F counted along it
Chain of HOXA4 (Homo sapiens, UniProt Q00056 201-287, R217L) (Q00056 201-287 R217L): as the sequence (Q00056 201-287 W262R) above, with R17L, R62W counted along it
Chain of HOXA2 (O43364 129-215 R185T): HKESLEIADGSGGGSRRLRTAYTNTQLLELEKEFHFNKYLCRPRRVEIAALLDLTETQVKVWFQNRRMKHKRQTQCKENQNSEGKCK

Sequence | binding signal (HOXB4 [1]) | binding signal (HOXA4 [2]) | binding signal (PRRX1 [3]) | binding signal (HOXB6) | binding signal (HOXA4 [4]) | binding signal (HOXB4 [5]) | binding signal (MSX2 [6]) | binding signal (PAX4 [7]) | binding signal (HOXA4 [8]) | binding signal (MSX2 [9]) | binding signal (PAX4 [10]) | binding signal (MSX2 [11]) | binding signal (HOXA4 [12]) | binding signal (PRRX1 [13]) | binding signal (VENTX [14]) | binding signal (VENTX [15]) | binding signal (HOXA2) | binding signal (PAX4 [16]) | binding signal (VAX1 [17]) | binding signal (VAX1 [18])
ATAATTGA | 13 upbm affinity estimate (log intensity, higher = more binding, comparable within an allelic series) | 10.6 upbm affinity estimate (log intensity, higher = more binding, comparable within an allelic series) | 11.5 upbm affinity estimate (log intensity, higher = more binding, comparable within an allelic series) | 10 upbm affinity estimate (log intensity, higher = more binding, comparable within an allelic series) | 12 upbm affinity estimate (log intensity, higher = more binding, comparable within an allelic series) | 13.7 upbm affinity estimate (log intensity, higher = more binding, comparable within an allelic series) | 12.8 upbm affinity estimate (log intensity, higher = more binding, comparable within an allelic series) | 11.9 upbm affinity estimate (log intensity, higher = more binding, comparable within an allelic series) | 13.7 upbm affinity estimate (log intensity, higher = more binding, comparable within an allelic series) | 13.8 upbm affinity estimate (log intensity, higher = more binding, comparable within an allelic series) | 11 upbm affinity estimate (log intensity, higher = more binding, comparable within an allelic series) | 13.5 upbm affinity estimate (log intensity, higher = more binding, comparable within an allelic series) | 11.3 upbm affinity estimate (log intensity, higher = more binding, comparable within an allelic series) | 13.5 upbm affinity estimate (log intensity, higher = more binding, comparable within an allelic series) | – | – | – | – | – | –
CCCTACGG | 7.88 upbm affinity estimate (log intensity, higher = more binding, comparable within an allelic series) | 9.76 upbm affinity estimate (log intensity, higher = more binding, comparable within an allelic series) | – | – | 9.8 upbm affinity estimate (log intensity, higher = more binding, comparable within an allelic series) | 7.93 upbm affinity estimate (log intensity, higher = more binding, comparable within an allelic series) | – | – | 9.86 upbm affinity estimate (log intensity, higher = more binding, comparable within an allelic series) | – | – | – | 9.84 upbm affinity estimate (log intensity, higher = more binding, comparable within an allelic series) | – | 8.13 upbm affinity estimate (log intensity, higher = more binding, comparable within an allelic series) | 8.13 upbm affinity estimate (log intensity, higher = more binding, comparable within an allelic series) | – | – | – | –
ATCAATTA | 13.4 upbm affinity estimate (log intensity, higher = more binding, comparable within an allelic series) | 10.7 upbm affinity estimate (log intensity, higher = more binding, comparable within an allelic series) | 11.4 upbm affinity estimate (log intensity, higher = more binding, comparable within an allelic series) | 10.1 upbm affinity estimate (log intensity, higher = more binding, comparable within an allelic series) | 12.6 upbm affinity estimate (log intensity, higher = more binding, comparable within an allelic series) | 14.1 upbm affinity estimate (log intensity, higher = more binding, comparable within an allelic series) | 13.1 upbm affinity estimate (log intensity, higher = more binding, comparable within an allelic series) | 12.2 upbm affinity estimate (log intensity, higher = more binding, comparable within an allelic series) | 14.1 upbm affinity estimate (log intensity, higher = more binding, comparable within an allelic series) | 14 upbm affinity estimate (log intensity, higher = more binding, comparable within an allelic series) | 11.2 upbm affinity estimate (log intensity, higher = more binding, comparable within an allelic series) | 13.7 upbm affinity estimate (log intensity, higher = more binding, comparable within an allelic series) | 11.9 upbm affinity estimate (log intensity, higher = more binding, comparable within an allelic series) | 13.6 upbm affinity estimate (log intensity, higher = more binding, comparable within an allelic series) | 12.3 upbm affinity estimate (log intensity, higher = more binding, comparable within an allelic series) | 11.8 upbm affinity estimate (log intensity, higher = more binding, comparable within an allelic series) | 13.3 upbm affinity estimate (log intensity, higher = more binding, comparable within an allelic series) | 10.7 upbm affinity estimate (log intensity, higher = more binding, comparable within an allelic series) | 12.9 upbm affinity estimate (log intensity, higher = more binding, comparable within an allelic series) | 13.1 upbm affinity estimate (log intensity, higher = more binding, comparable within an allelic series)
AATTAACA | 13 upbm affinity estimate (log intensity, higher = more binding, comparable within an allelic series) | 10.8 upbm affinity estimate (log intensity, higher = more binding, comparable within an allelic series) | 11.2 upbm affinity estimate (log intensity, higher = more binding, comparable within an allelic series) | 10 upbm affinity estimate (log intensity, higher = more binding, comparable within an allelic series) | 12.1 upbm affinity estimate (log intensity, higher = more binding, comparable within an allelic series) | 13.8 upbm affinity estimate (log intensity, higher = more binding, comparable within an allelic series) | 12.4 upbm affinity estimate (log intensity, higher = more binding, comparable within an allelic series) | 12.2 upbm affinity estimate (log intensity, higher = more binding, comparable within an allelic series) | 13.7 upbm affinity estimate (log intensity, higher = more binding, comparable within an allelic series) | 13.6 upbm affinity estimate (log intensity, higher = more binding, comparable within an allelic series) | 11.2 upbm affinity estimate (log intensity, higher = more binding, comparable within an allelic series) | 13.2 upbm affinity estimate (log intensity, higher = more binding, comparable within an allelic series) | 11.7 upbm affinity estimate (log intensity, higher = more binding, comparable within an allelic series) | 13.3 upbm affinity estimate (log intensity, higher = more binding, comparable within an allelic series) | 11.9 upbm affinity estimate (log intensity, higher = more binding, comparable within an allelic series) | 11.7 upbm affinity estimate (log intensity, higher = more binding, comparable within an allelic series) | 12.6 upbm affinity estimate (log intensity, higher = more binding, comparable within an allelic series) | 10.8 upbm affinity estimate (log intensity, higher = more binding, comparable within an allelic series) | 12.6 upbm affinity estimate (log intensity, higher = more binding, comparable within an allelic series) | 12.8 upbm affinity estimate (log intensity, higher = more binding, comparable within an allelic series)
AATTAGTC | 12.4 upbm affinity estimate (log intensity, higher = more binding, comparable within an allelic series) | – | – | – | – | 13 upbm affinity estimate (log intensity, higher = more binding, comparable within an allelic series) | 12.3 upbm affinity estimate (log intensity, higher = more binding, comparable within an allelic series) | 12.1 upbm affinity estimate (log intensity, higher = more binding, comparable within an allelic series) | – | 13.5 upbm affinity estimate (log intensity, higher = more binding, comparable within an allelic series) | 10.8 upbm affinity estimate (log intensity, higher = more binding, comparable within an allelic series) | 13 upbm affinity estimate (log intensity, higher = more binding, comparable within an allelic series) | – | – | – | – | – | 10.4 upbm affinity estimate (log intensity, higher = more binding, comparable within an allelic series) | – | 12.3 upbm affinity estimate (log intensity, higher = more binding, comparable within an allelic series)
CTAATTAC | 13.6 upbm affinity estimate (log intensity, higher = more binding, comparable within an allelic series) | 10.8 upbm affinity estimate (log intensity, higher = more binding, comparable within an allelic series) | 11.5 upbm affinity estimate (log intensity, higher = more binding, comparable within an allelic series) | 10 upbm affinity estimate (log intensity, higher = more binding, comparable within an allelic series) | 12.7 upbm affinity estimate (log intensity, higher = more binding, comparable within an allelic series) | 14.4 upbm affinity estimate (log intensity, higher = more binding, comparable within an allelic series) | 13.2 upbm affinity estimate (log intensity, higher = more binding, comparable within an allelic series) | 12.3 upbm affinity estimate (log intensity, higher = more binding, comparable within an allelic series) | 14.2 upbm affinity estimate (log intensity, higher = more binding, comparable within an allelic series) | 14.1 upbm affinity estimate (log intensity, higher = more binding, comparable within an allelic series) | 11.1 upbm affinity estimate (log intensity, higher = more binding, comparable within an allelic series) | 13.8 upbm affinity estimate (log intensity, higher = more binding, comparable within an allelic series) | 12.5 upbm affinity estimate (log intensity, higher = more binding, comparable within an allelic series) | 13.6 upbm affinity estimate (log intensity, higher = more binding, comparable within an allelic series) | 12.7 upbm affinity estimate (log intensity, higher = more binding, comparable within an allelic series) | 12.7 upbm affinity estimate (log intensity, higher = more binding, comparable within an allelic series) | 14.2 upbm affinity estimate (log intensity, higher = more binding, comparable within an allelic series) | 10.6 upbm affinity estimate (log intensity, higher = more binding, comparable within an allelic series) | 14 upbm affinity estimate (log intensity, higher = more binding, comparable within an allelic series) | 14.1 upbm affinity estimate (log intensity, higher = more binding, comparable within an allelic series)
